The source of these data is PubChem BioAssay (NCATS).

Test [1] in a line: qHTS to identify inhibitors of the type 1 interferon - major histocompatibility complex class I in skeletal muscle: primary screen against the NCATS Mechanism Interrogation Plate v5.0 (MIPE) Libary (AID 1347411).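 For activity change, negative = inhibition: plate controls were vehicle for no effect and reference inhibitor for full effect.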 Note: nearly all actives have a fitted effect of over 65% in size. Note: potency is the fitted concentration of half-maximal effect. Put shortly: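 IFN-beta-driven (4 ng/ml) HLA-B-HiBit expression in CRISPR-tagged C25cl48 myoblasts; compounds 11-pt, 1:3, max 46 uM, 24 hr exposure; lytic NanoLuc complementation luminescence.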
(In general: qHTS replaces the single test concentration by a dilution series.)

Test [2] deals with Calcium and integrin-binding protein 1 (Homo sapiens) (UniProt Q99828). Kind of test: Primary qHTS for Identification of Calcium Integrin Binding Protein 1 (CIB1) Competitor (AID 1508620).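 Note: GST tagged CIB1 binding a fluorescein labelled alphaIIb integrin peptide tracer; top concentration of the series differs between compounds; % is set by controls: 0 for no effect and ±100 for the full control effect.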 An outline of the steps:
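Fluorescence polarization competition: GST-tagged CIB1 (1 uM final) preincubated with compound 15 min at room temperature, then FITC-labelled alphaIIb peptide (100 nM final) added. After 15 min at room temperature, polarization read at Ex 480/Em 540.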

Test [3] is described as follows: Primary qHTS for inhibitors of nuclear receptor binding SET domain protein 2 (NSD2) in an isogenic RCH-ACV NSD2 p.E1099K mutant (9B) (AID 1645876). Note: nearly all actives have a fitted effect of over 70% in size. Note: potency is the fitted concentration of half-maximal effect.
Test [4] in a line: Primary qHTS for inhibitors of nuclear receptor binding SET domain protein 2 (NSD2) in an RCH-ACV wild type WT cells (2C) (AID 1645877). Note: nearly all actives have a fitted effect of over 70% in size. Note: potency is the fitted concentration of half-maximal effect.
Test [5] can be described thus: Primary qHTS for small molecule stabilizers of the endoplasmic reticulum resident proteome: Secreted ER Calcium Modulated Protein (SERCaMP) assay (AID 1508630). Note: % is set by controls: 0 for no effect and ±100 for the full control effect. Put shortly:
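The SH-SY5Y reporter protocol was run at 3 concentrations up to 38.3 uM (primary) or 11 concentrations (follow-up): 16 h compound, 100 nM thapsigargin for 4 h, then extracellular luciferase luminescence.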

Test [6] addresses Cytochrome P450 2D6 (Homo sapiens) (UniProt P10635). Briefly: Cytochrome P450 family 2 subfamily D member 6 (CYP2D6) small molecule antagonists: luciferase biochemical (cell-free) qHTS assay (AID 1645840; active = well fitted curve in the direction sought with a large enough effect in the repeat runs; an effect the other way counts as inactive or inconclusive; note: % is set by controls: 0 for no effect and ±100 for the full control effect; nearly all actives have a fitted effect of over 55% in size). Put shortly: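 P450-Glo CYP2D6 system: proluciferin substrate converted by enzyme to luciferin, read by luminescence proportional to activity. Enzyme-substrate mix with compound 10 min at room temperature, then NADPH regeneration 1 h before detection reagent.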

For test [7], the target named is Cytochrome P450 2C9 (Homo sapiens) (UniProt P11712). Briefly: Cytochrome P450 family 2 subfamily C member 9 (CYP2C9) small molecule antagonists: luciferase biochemical (cell-free) qHTS assay (AID 1645842; active = well fitted curve in the direction sought with a large enough effect in the repeat runs; an effect the other way counts as inactive or inconclusive; note: % is set by controls: 0 for no effect and ±100 for the full control effect; nearly all actives have a fitted effect of over 55% in size). Put shortly: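 P450-Glo CYP2C9 system: proluciferin substrate with enzyme in mix containing 0.4% BSA, 10 min at room temperature, then NADPH regeneration solution added and incubated 1 h at 37C. Detection reagent stopped reaction; luminescence read after 20 min as RLU.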

The target of test [8] is Catechol O-methyltransferase (Homo sapiens) (UniProt P21964). Kind of test: Confirmatory Screen for Target Class Profiling of Small Molecule Inhibitors of Methyltransferases (AID 1745852; calls by dose curve). Particulars: MTase-Glo luminescence, SAH detection, recombinant enzyme; measured here: COMT max response; stronger effect = lower value.
Test [9] has as its target Guanidinoacetate N-methyltransferase (Homo sapiens) (UniProt Q14353). The description is as above. The settings on record: activity change, negative = inhibition: at 57.3 µM (top of the series).
For test [10], the target named is Nicotinamide N-methyltransferase (Homo sapiens) (UniProt P40261). Described as above. The settings on record: MTase-Glo luminescence, SAH detection, recombinant enzyme; measured here: NNMT max response; stronger effect = lower value.
Test [11] concerns the target Protein phosphatase 1D (Homo sapiens) (UniProt O15297). Kind of test: RapidFire Mass Spectrometry qHTS Assay for Modulators of WT P53-Induced Phosphatase 1 (WIP1) (AID 1347424).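 Note: plate controls were DMSO wells for no effect and GSK830371 inhibitor control at 10 µM for full effect.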 Put shortly:
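RapidFire MS readout of dephosphorylated VEPPL-S-QETFS product, with 1 uM isotope-labelled peptide standard. Reaction: 10 nM WIP1, 2 uM phosphopeptide substrate, 5 min, room temperature, after 1 h compound preincubation; stopped with 0.5% formic acid.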

Test [12] shares this target. Briefly: Rhodamine-PBP qHTS Assay for Modulators of WT P53-Induced Phosphatase 1 (WIP1) (AID 1347425). Note: % of control where 0% means no effect. An outline of the steps: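 WIP1 (5 nM final) was preincubated with compound for 1 hour at room temperature. It then dephosphorylated 10 uM VEPPL-pS-QETFS peptide in Tris-HCl pH 7.5 with 30 mM MgCl2. Released Pi was detected by 10 uM Rh-PBP fluorescence (ex 525/em 598 nm) read at 1-min intervals for 11 min, as delta f1 - f0.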

Test [13] is described as follows: Primary qHTS for inhibitors of La Crosse Virus (LACV) - induced cell death in SH-SY5Y cells (AID 1508616).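 Note: top concentration of the series differs between compounds; 0% = infected DMSO wells and 100% = uninfected DMSO wells; higher means more rescue of cells from virus-induced death.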 An outline of the steps: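 Screening measures cell viability in LACV-infected SH-SY5Y cultures. Compound was added before virus (0.01 MOI), and ATP was detected by luminescence 6 days later.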
Test [14] is described as follows: A High-Content qHTS Against Drug Library for the Identification of Small Molecules that Inhibit DYT1 Early Onset Primary Dystonia-Associated Cell Pathology (AID 1645839; calls by dose curve). Put shortly: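 Cells were seeded and left for 24 h, then dosed with compound alongside tetracycline induction of mutant EGFP-TorsinA. They were incubated for 48 h, fixed in 4% paraformaldehyde, permeabilized and imaged for mislocalization (%pathology) and cell count.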

Test [15] can be described thus: Counterscreen qHTS for small molecule stabilizers of the endoplasmic reticulum resident proteome: GLuc-NoTag assay (AID 1508627).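 Note: SH-SY5Y cells given compound then 100 nM thapsigargin to empty ER calcium; 0% = thapsigargin alone and -100% = DMSO vehicle control.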 An outline of the steps:
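Counterscreen line: SH-SY5Y-GLuc-NoTag. Seed, 5 h; compound, 19 h; thapsigargin 100 nM, 4 h; 37C/5% CO2. Readout: secreted GLuc luminescence, coelenterazine 0.07x final, no lysis.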
Background: A counterscreen serves to expose hits that act by an unwanted route or on another target.

Inconclusive results are not listed. Calls of active or inactive are those of the source. Unless noted, calls come from the whole dose curve; as a rule, active = well fitted curve in the direction sought with a large enough effect; inconclusive = small, poorly fitted or top-dose-only effect, or another doubt; inactive = no such curve, though single readings can be large; an effect the other way counts as inactive or inconclusive.

Calcium and integrin-binding protein 1 (Homo sapiens), sequence (Q99828 whole entry, looked up): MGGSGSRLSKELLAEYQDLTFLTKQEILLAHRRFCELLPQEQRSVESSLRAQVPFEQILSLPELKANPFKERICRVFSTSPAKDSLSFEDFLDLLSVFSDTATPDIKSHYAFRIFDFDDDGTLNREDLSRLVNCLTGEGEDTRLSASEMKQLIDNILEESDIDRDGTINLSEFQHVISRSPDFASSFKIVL
Cytochrome P450 2D6 (Homo sapiens), sequence (P10635 whole entry, looked up): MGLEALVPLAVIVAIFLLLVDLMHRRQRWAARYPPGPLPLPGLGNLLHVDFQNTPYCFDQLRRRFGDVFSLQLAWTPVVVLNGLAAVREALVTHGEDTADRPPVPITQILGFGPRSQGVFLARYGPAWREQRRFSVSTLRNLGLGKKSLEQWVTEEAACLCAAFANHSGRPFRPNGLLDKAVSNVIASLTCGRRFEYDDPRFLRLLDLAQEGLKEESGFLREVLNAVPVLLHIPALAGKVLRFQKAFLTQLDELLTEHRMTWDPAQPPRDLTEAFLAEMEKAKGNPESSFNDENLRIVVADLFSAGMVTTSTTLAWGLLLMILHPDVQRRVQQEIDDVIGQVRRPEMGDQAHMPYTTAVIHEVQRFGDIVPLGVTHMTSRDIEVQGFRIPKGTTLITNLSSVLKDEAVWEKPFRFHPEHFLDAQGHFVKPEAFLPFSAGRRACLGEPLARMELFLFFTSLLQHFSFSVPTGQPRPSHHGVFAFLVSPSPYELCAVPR
Protein phosphatase 1D (Homo sapiens), sequence (O15297 whole entry, looked up): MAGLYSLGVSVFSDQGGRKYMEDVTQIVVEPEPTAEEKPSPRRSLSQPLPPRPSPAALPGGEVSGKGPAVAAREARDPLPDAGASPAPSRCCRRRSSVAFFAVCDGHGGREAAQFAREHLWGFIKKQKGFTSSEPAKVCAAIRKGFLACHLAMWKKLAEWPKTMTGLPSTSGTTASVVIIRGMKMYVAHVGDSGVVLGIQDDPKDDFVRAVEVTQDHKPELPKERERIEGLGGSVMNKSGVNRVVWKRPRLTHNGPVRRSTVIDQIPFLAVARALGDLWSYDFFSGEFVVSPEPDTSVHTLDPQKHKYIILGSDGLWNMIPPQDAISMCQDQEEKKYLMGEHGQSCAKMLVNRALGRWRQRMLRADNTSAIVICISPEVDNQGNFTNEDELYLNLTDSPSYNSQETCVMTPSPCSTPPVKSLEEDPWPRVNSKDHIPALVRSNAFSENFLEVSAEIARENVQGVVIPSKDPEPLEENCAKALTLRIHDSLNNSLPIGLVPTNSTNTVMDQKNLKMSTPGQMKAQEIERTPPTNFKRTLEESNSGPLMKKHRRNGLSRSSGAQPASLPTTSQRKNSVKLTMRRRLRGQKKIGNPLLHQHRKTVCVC
Cytochrome P450 2C9 (Homo sapiens), sequence (P11712 whole entry, looked up): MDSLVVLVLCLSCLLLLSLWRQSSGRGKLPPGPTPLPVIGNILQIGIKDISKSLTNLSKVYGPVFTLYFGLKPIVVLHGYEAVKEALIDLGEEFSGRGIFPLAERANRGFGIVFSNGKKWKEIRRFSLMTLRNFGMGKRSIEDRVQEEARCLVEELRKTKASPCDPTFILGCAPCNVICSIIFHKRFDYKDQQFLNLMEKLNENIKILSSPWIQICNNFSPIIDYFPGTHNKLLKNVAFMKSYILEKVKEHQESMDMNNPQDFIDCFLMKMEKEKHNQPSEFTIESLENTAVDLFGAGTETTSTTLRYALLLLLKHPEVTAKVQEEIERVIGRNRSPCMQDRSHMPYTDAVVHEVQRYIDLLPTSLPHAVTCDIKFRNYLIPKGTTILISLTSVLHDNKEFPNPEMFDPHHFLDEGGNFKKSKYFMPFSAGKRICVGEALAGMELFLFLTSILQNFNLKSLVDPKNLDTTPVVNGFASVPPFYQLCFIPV
Catechol O-methyltransferase (Homo sapiens), sequence (P21964 whole entry, looked up): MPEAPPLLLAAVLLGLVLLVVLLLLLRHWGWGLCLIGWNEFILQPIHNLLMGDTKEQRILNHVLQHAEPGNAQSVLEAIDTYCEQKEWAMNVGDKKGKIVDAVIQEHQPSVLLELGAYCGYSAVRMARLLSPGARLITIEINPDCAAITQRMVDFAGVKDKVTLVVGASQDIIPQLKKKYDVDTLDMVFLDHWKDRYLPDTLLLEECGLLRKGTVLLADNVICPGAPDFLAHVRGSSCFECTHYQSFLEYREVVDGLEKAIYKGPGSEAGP
Nicotinamide N-methyltransferase (Homo sapiens), sequence (P40261 whole entry, looked up): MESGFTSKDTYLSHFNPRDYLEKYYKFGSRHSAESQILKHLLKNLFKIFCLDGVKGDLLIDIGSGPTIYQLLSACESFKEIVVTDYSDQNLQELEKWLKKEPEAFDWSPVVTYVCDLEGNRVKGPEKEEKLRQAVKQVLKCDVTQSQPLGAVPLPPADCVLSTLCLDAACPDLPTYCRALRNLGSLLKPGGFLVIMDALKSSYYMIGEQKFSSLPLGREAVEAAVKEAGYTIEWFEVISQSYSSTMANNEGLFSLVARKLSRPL

On to `CN(C)c1ccc2cc(C(=O)N[C@@H](CCCN=C(N)CCl)C(=O)NCc3ccccc3)ccc2c1`, for which the Potency in [1] was 20800 nM (active). The Potency result in test [2], in test [3] and in [4] was “inactive” in each case.
For the compound `O=C1NCCc2[nH]c(-c3ccncc3)cc21`, the values for the Potency in test [1], in [3] and in test [4] were 2080 nM (active), 2350 nM (active) and 1320 nM (active), respectively. Moreover, the Potency entry in test [2] was “inactive”. For the same compound, the outcome in test [5] is “inactive”.
For `NC(=O)Nc1cc(-c2ccc(CN3CCOCC3)cc2)sc1C(N)=O`, the Potency in test [1] was 7390 nM (active); in [3], 662 nM (active); in test [4], 372 nM (active). In [2], the Potency entry was “inactive”. Moreover, the outcome in test [5] is “inactive”.
For `CC(Cc1ccc(O)c(O)c1)(NN)C(=O)O` (stereo not given), the Potency entry in [1] and in test [2] was “inactive” in each case. For the same compound, the outcome in test [5] was “inactive”. Besides, the Potency in [4] is 29500 nM (active).
Take `NC1=N[C@H]2[C@H](CS[C@H]2CCCCC(=O)O)N1`: the Potency entry in test [1], in [2], in [6], in [7] and in [3] was “inactive” throughout.
For the compound `CC(=O)O[C@H]1C[C@@H]2CC[C@H]3[C@H]4C[C@H]([N+]5(C)CCCCC5)[C@@H](OC(C)=O)[C@@]4(C)CC[C@@H]3[C@@]2(C)C[C@H]1[N+]1(C)CCCCC1`, the Potency entry in test [1], in test [2], in test [3] and in [4] was “inactive” each time. In test [5], the outcome is “inactive”.
As to `C[C@H](NC(=O)Cc1cc(F)cc(F)c1)C(=O)N[C@H](C(=O)OC(C)(C)C)c1ccccc1`, the Potency result in [1], in [2], in test [3] and in [4] was “inactive” each time. For the same compound, in [5], the outcome was “inactive”.
Take `NC(=O)Nc1sc(-c2ccc(F)cc2)cc1C(N)=O`: the figures for the Potency in test [1], in test [3] and in test [4] were 1650 nM (active), 3320 nM (active) and 3720 nM (active), respectively. In addition, in test [2], the Potency entry is “inactive”.
As to `c1ccc(CNc2nc(NCc3ccccc3)c3ccccc3n2)cc1`, the Potency in test [1] was 26200 nM (active); in test [3], 5900 nM (active); in test [4] it was 5900 nM (active). In addition, the Potency entry in test [2] was “inactive”. Further, the outcome in test [5] is “inactive”.
For `OC[C@@H](O)[C@@H](O)[C@H](O)[C@@H](O)CO`, the Potency entry in test [1], in test [2], in test [3] and in test [4] was “inactive” in each case.
Turning to `c1cc(N[C@@H]2CCNC2)nc(-c2cnc3ccc(-c4cn[nH]c4)cn23)c1`, the figures for the Potency in test [1], in [3] and in test [4] were 829 nM (active), 2630 nM (active) and 934 nM (active), respectively. The Potency entry in test [2] and in test [9] was “inactive” each time. Moreover, the outcome in test [5] is “inactive”. Also, the activity was -4.23% in test [8] and -7.42% in test [10].
As for `C=C(C)[C@@H]1CC[C@]2(C)CC[C@]3(C)[C@H](CC[C@@H]4[C@@]5(C)CC[C@H](O)C(C)(C)[C@H]5CC[C@]43C)[C@@H]12`, the Potency entry in test [1], in test [2], in test [3] and in [4] was “inactive” throughout.
Turning to `Cc1cn([C@@H]2O[C@H](CO)[C@@H](O)[C@H]2F)c(=O)[nH]c1=O`, the Potency entry in [11], in test [2], in [6], in test [7], in test [3] and in [4] was “inactive” throughout. Also, the outcome in test [12], in test [13] and in [14] was “inactive” throughout.
For `C=CC[C@@H]1C=C(C)C[C@H](C)C[C@H](OC)[C@H]2O[C@@](O)(C(=O)C(=O)N3CCCC[C@H]3C(=O)O[C@H](C(C)=C[C@@H]3CC[C@H](O)[C@H](OC)C3)[C@@H](C)[C@@H](O)CC1=O)[C@@H](C)C[C@@H]2OC`, the Potency entry in test [2] was “inactive”. The outcome in test [15] was “inactive”.
On to `CN(N=O)C(=O)N[C@H]1C(O)OC(CO)[C@@H](O)[C@H]1O` (stereo not given in full), for which, in [2], the Potency entry is “inactive”.
